# From the supplement of paper PMC8728848
# The full list was thinned out, with the strongest signals kept by preference.
# B1: Ecp6 (Cladosporium fulvum), B3VBK9 (protein)
# chain: MQSMILFAAALMGAAVNGFVLPRTDDPDCETKATDCGSTSNIKYTVVKGDTLTSIAKKFKSGICNIVSVNKLANPNLIELGATLIIPENCSNPDNKSCVSTPAEPTETCVPGLPGSYTIVSGDTLTNISQDFNITLDSLIAANTQIENPDAIDVGQIITVPVCPSSQCEAVGTYNIVAGDLFVDLAATYHTTIGQIKALNNNVNPSKLKVGQQIILPQDCKNVTTAVA
# Key:
# Experiment in all cases: glycan array binding signal (z-score within array); higher = stronger binding
# Details in all cases: glycan notation: IUPAC condensed, linker removed
# [1] = molecular target: Fuc(a1-2)Gal(b1-3)GalNAc(a1-3)[Fuc(a1-2)]Gal(b1-4)Glc
# Summary of the method: (§1)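 Glycan array data were curated from 3228 arrays in the Consortium for Functional Glycomics database and kept only where the protein sequence was available. Glycan names were converted to IUPAC-condensed notation, and columns mapping to the same glycan were averaged. The binding signal is a within-array Z-score, averaged across arrays of the same protein sequence at different concentrations or buffers and across linkers. Negative Z-scores can be read as non-binding.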
# [2] = molecular target: Fuc(a1-2)Gal(b1-3)GalNAc(a1-3)[Fuc(a1-2)]Gal(b1-4)GlcNAc
# Summary of the method: as §1
# [3] = molecular target: Fuc(a1-2)Gal(b1-3)GlcNAc(b1-2)Man(a1-3)[Fuc(a1-2)Gal(b1-3)GlcNAc(b1-2)Man(a1-6)]Man(b1-4)GlcNAc(b1-4)GlcNAc
# Summary of the method: as §1
# Fuc(a1-2)Gal(b1-4)Glc6S = molecular target: Fuc(a1-2)Gal(b1-4)Glc6S
# Summary of the method: as §1
# [4] = molecular target: Fuc(a1-2)Gal(b1-4)GlcNAc(b1-3)Gal(b1-4)GlcNAc(b1-3)Gal(b1-4)GlcNAc
# Summary of the method: as §1
# [5] = molecular target: Fuc(a1-2)Gal(b1-4)[Fuc(a1-3)]GlcNAc
# Summary of the method: as §1
# [6] = molecular target: Fuc(a1-2)[Gal(a1-3)]Gal(b1-4)GlcNAc
# Summary of the method: as §1
# [7] = molecular target: Fuc(a1-2)[Gal(a1-3)]Gal(b1-4)[Fuc(a1-3)]GlcNAc
# Summary of the method: as §1
# [8] = molecular target: Fuc(a1-2)[GalNAc(b1-3)]Gal
# Summary of the method: as §1
# Fuc(b1-3)GlcNAc = molecular target: Fuc(b1-3)GlcNAc
# Summary of the method: as §1
# [9] = molecular target: Gal(a1-3)Gal(b1-4)[Fuc(a1-3)]GlcNAc
# Summary of the method: as §1
# [10] = molecular target: Gal(a1-4)Gal(b1-3)GlcNAc(b1-2)Man(a1-3)[Gal(a1-4)Gal(b1-3)GlcNAc(b1-2)Man(a1-6)]Man(b1-4)GlcNAc(b1-4)GlcNAc
# Summary of the method: as §1
# Gal(a1-4)GlcNAc = molecular target: Gal(a1-4)GlcNAc
# Summary of the method: as §1
# [11] = molecular target: Gal(b1-3)GalNAc(b1-3)Gal(a1-4)Gal(b1-4)Glc
# Summary of the method: as §1
# [12] = molecular target: Gal(b1-3)GlcNAc(b1-3)Gal(b1-4)Glc
# Summary of the method: as §1
# [13] = molecular target: Gal(b1-3)GlcNAc(b1-3)Gal(b1-4)GlcNAc(b1-6)[Gal(b1-3)GlcNAc(b1-3)]Gal(b1-4)Glc
# Summary of the method: as §1
# [14] = molecular target: Gal(b1-3)GlcNAc(b1-3)GalNAc
# Summary of the method: as §1
# [15] = molecular target: Gal(b1-3)[Fuc(a1-4)]GlcNAc(b1-2)Man(a1-3)[Gal(b1-3)[Fuc(a1-4)]GlcNAc(b1-2)Man(a1-6)]Man(b1-4)GlcNAc(b1-4)GlcNAc
# Summary of the method: as §1
# [16] = molecular target: Gal(b1-4)GlcNAc(b1-3)Gal(b1-4)[Fuc(a1-3)]GlcNAc(b1-3)Gal(b1-4)[Fuc(a1-3)]GlcNAc
# Summary of the method: as §1
# [17] = molecular target: Gal(b1-4)GlcNAc(b1-3)[GlcNAc(b1-6)]Gal(b1-4)GlcNAc
# Summary of the method: as §1
# [18] = molecular target: Gal3S(b1-3)[Fuc(a1-4)]GlcNAc
# Summary of the method: as §1
# Gal3S(b1-4)Glc = molecular target: Gal3S(b1-4)Glc
# Summary of the method: as §1
# [19] = molecular target: Gal3S(b1-4)[Fuc(a1-3)]Glc
# Summary of the method: as §1
# GlcA(b1-3)Gal = molecular target: GlcA(b1-3)Gal
# Summary of the method: as §1
# [20] = molecular target: GlcNAc(a1-4)Gal(b1-4)GlcNAc(b1-3)Gal(b1-4)GlcNAc
# Summary of the method: as §1
# [21] = molecular target: GlcNAc(a1-4)Gal(b1-4)GlcNAc(b1-3)Gal(b1-4)[Fuc(a1-3)]GlcNAc(b1-3)Gal(b1-4)[Fuc(a1-3)]GlcNAc
# Summary of the method: as §1
# GlcNAc(b1-3)Gal(b1-4)Glc = molecular target: GlcNAc(b1-3)Gal(b1-4)Glc
# Summary of the method: as §1
# [22] = molecular target: GlcNAc(b1-3)Gal(b1-4)GlcNAc
# Summary of the method: as §1
# [23] = molecular target: GlcNAc(b1-3)Gal(b1-4)GlcNAc(b1-3)Gal(b1-4)GlcNAc
# Summary of the method: as §1
# [24] = molecular target: GlcNAc(b1-4)GlcNAc(b1-4)GlcNAc
# Summary of the method: as §1
binder,measurement,setting,value
B1,glycan array binding signal (z-score),[1],-0.099
same,glycan array binding signal (z-score),[2],-0.099
same,glycan array binding signal (z-score),[3],-0.096
same,glycan array binding signal (z-score),Fuc(a1-2)Gal(b1-4)Glc6S,-0.062
same,glycan array binding signal (z-score),[4],-0.082
same,glycan array binding signal (z-score),[5],-0.078
same,glycan array binding signal (z-score),[6],-0.078
same,glycan array binding signal (z-score),[7],-0.021
same,glycan array binding signal (z-score),[8],-0.077
same,glycan array binding signal (z-score),Fuc(b1-3)GlcNAc,-0.083
same,glycan array binding signal (z-score),[9],-0.102
same,glycan array binding signal (z-score),[10],-0.099
same,glycan array binding signal (z-score),Gal(a1-4)GlcNAc,-0.102
same,glycan array binding signal (z-score),[11],-0.064
same,glycan array binding signal (z-score),[12],-0.076
same,glycan array binding signal (z-score),[13],-0.107
same,glycan array binding signal (z-score),[14],-0.089
same,glycan array binding signal (z-score),[15],-0.039
same,glycan array binding signal (z-score),[16],-0.036
same,glycan array binding signal (z-score),[17],-0.096
same,glycan array binding signal (z-score),[18],-0.074
same,glycan array binding signal (z-score),Gal3S(b1-4)Glc,-0.098
same,glycan array binding signal (z-score),[19],-0.084
same,glycan array binding signal (z-score),GlcA(b1-3)Gal,-0.089
same,glycan array binding signal (z-score),[20],-0.091
same,glycan array binding signal (z-score),[21],-0.002
same,glycan array binding signal (z-score),GlcNAc(b1-3)Gal(b1-4)Glc,-0.094
same,glycan array binding signal (z-score),[22],-0.1
same,glycan array binding signal (z-score),[23],-0.075
same,glycan array binding signal (z-score),[24],10.3
